Reference: PubChem BioAssay AID504339 (National Center for Advancing Translational Sciences (NCATS), 2011)
Out of some 390,000 compounds screened, about 17,000 (4.4%) were called active. Inconclusive results (about 8%) are left out. Calls follow the shape of the dose curve; as a rule, active = well fitted inhibition curve with a large enough effect; inconclusive = small, poorly fitted or top-dose-only effect; inactive = no such curve, though single readings can be large or run the other way. This excerpt belongs to a sample that is enriched for actives.

target: Lysine-specific demethylase 4A (Homo sapiens) (UniProt O75164); test: qHTS Assay for Inhibitors of JMJD2A-Tudor Domain; settings: AlphaScreen JMJD2A-Tudor / H3K4me3 peptide binding; series mostly up to 114 µM; activity change, negative = inhibition: at the top concentration; also: nearly all actives have a fitted effect of over 50% in size
Sequence (O75164 whole entry, looked up, the tested form may be a part): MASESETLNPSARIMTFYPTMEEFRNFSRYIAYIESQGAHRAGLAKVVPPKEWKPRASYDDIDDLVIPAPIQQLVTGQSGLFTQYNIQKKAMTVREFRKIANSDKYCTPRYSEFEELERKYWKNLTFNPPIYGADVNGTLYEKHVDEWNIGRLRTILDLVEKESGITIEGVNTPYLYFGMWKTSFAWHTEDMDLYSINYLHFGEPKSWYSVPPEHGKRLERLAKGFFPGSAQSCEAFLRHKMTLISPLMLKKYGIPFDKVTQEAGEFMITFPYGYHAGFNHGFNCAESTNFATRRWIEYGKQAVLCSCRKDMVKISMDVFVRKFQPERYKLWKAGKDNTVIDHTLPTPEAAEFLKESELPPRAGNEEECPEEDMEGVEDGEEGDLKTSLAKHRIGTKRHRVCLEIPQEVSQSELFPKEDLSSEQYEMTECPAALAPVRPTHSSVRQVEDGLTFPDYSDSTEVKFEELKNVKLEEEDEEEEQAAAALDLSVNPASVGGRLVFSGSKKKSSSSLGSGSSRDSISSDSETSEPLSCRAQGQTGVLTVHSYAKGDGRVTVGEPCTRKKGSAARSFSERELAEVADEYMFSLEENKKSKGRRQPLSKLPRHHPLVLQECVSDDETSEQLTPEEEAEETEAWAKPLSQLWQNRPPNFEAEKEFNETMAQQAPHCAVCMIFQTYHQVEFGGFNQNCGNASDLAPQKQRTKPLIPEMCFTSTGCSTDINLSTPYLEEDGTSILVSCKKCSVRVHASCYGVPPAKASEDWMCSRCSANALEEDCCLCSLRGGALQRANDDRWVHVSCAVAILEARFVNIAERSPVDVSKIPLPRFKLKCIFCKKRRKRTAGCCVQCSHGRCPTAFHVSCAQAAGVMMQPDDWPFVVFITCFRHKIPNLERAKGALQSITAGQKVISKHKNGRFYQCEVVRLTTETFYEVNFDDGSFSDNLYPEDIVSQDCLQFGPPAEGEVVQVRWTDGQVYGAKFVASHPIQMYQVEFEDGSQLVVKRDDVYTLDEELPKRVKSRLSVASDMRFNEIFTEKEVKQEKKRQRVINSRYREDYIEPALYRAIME
% is scaled to controls: 0 for no effect and ±100 for the full control effect; potency is read from the fitted curve at half-maximal effect.

Activity change, negative = inhibition, inactive:
COc1ccccc1NC(=O)C(=O)c1cc(C)n(-c2ccccc2F)c1C -23.5%, CCOC(=O)N1CCN(C(=O)C(=O)Nc2sc3c(c2C#N)CC(C)(C)OC3)CC1 -9.02%, CCC(=O)N1CCc2cc(S(=O)(=O)NC(Cc3ccccc3)C(=O)NCc3ccc(C)cc3)ccc21 (centres undefined) -3%, COc1ccccc1N1CCN(C(CNC(=O)C(=O)NCc2ccc(C)cc2)c2cccnc2)CC1 (centres undefined) -1.64%, COc1cccc(C(=O)Nc2ccc(-c3cc(C(F)(F)F)nn3-c3ccccc3)cc2)c1 0%, Nc1nc(SCc2ccc([N+](=O)[O-])cc2)c2ncn(C3OC(CO)C(O)C3O)c2n1 (centres undefined) -18.2%, CCOc1ccc(NC(=O)C(CC(C)C)N2Cc3ccccc3C2=O)cc1 (centres undefined) 0%, O=C(N/N=C/c1ccccn1)C12CC3CC(CC(C3)C1)C2 6.29%, CCOC(=O)Cn1c(=O)n(C2CCCCC2)c2nc(-c3cccc(OC)c3)nc(C(N)=O)c21 6.39%, Cc1nn(CC(=O)N2CCN(c3cccc(C(F)(F)F)c3)CC2)c(=O)c2cc3sccc3n12 -5.45%, CS(=O)(=O)c1ccc2c(c1)SC1=NC(=O)/C(=C/c3ccco3)C(=N)N12 -34%, CC1CCCCN1S(=O)(=O)c1ccc(C(=O)Nc2nnc(-c3cccs3)o2)cc1 (centres undefined) -1.53% [at 11.4 µM], O=C(CSc1n[nH]c(-c2ccccc2)n1)N1CCCCC1 4.87%, Nc1ccc(C(=O)Nc2ccccc2N)cc1 -8.97%, CCc1ccc(Sc2cc(C(=O)NCCCOC(C)C)c3ccccc3n2)cc1 15.6%, COC(=O)c1ccc(COc2ccc(/C=N/NC(=O)C(=O)Nc3ccc(OC)cc3)cc2OC)o1 10%, CN=C1S/C(=C\c2c(OC)cc(OC)cc2OC)C(=O)N1C -4.79%, COc1cccc(C(=O)Nc2ccc3oc(-c4ccc5ccccc5c4)nc3c2)c1 -27.5%, Cc1ccc2sc(N(Cc3cccnc3)C(=O)C3COc4ccccc4O3)nc2c1C (centres undefined) -15.6%, C#CCNc1ccc(C(=O)OCC)cc1 -6.52%, Cc1ccc(Cl)cc1N1CCN(C(=O)C2CCC(CNS(=O)(=O)c3cccs3)CC2)CC1 (centres undefined) -20.2%, COC(=O)c1ccc(-c2nc3cc(NC(C)=O)ccc3o2)cc1 -2.29%, Cc1ccc(S(=O)(=O)n2nc(-c3ccc(Cl)cc3)nc2NCc2ccccc2)cc1 3.09%, O=C(NC(c1ccco1)c1cc(Cl)c2cccnc2c1O)c1ccccc1 (centres undefined) -23.4%, CCc1n[nH]c(=S)n1/N=C/c1c[nH]c2ccc(Br)cc12 -20%, COc1ccc(CNC(=O)c2cc3c(=O)[nH]c4ccc(C)cc4c3s2)c(OC)c1 -7.27%, COc1ccc(CSc2nnnn2-c2ccc(C(=O)O)cc2)cc1 4.63%, O=C(O)C1CC=CC2CCN(C3CCCCC3)C(=O)C21 (centres undefined) -6.21%, Cc1cc(NC(=O)c2ccc(-c3ccc(Cl)cc3)o2)cc(-c2nc3ncccc3o2)c1O -1.49%, COC(=O)c1c(C)c(C)nc(N)c1C#N -5.35%, O=C(CN1C(=O)S/C(=C\c2ccccc2F)C1=O)NCCCn1ccnc1 -14.5%, CC(C)(C)c1ccc(CN2C(=O)c3ccccc3S2(=O)=O)cc1 39.4%, COC(=O)c1cc(NC(=O)c2sc3ccccc3c2Cl)cc(C(=O)OC)c1 -8.5%, CC(C)c1ccc(OCC(O)Cn2cnc3ccccc32)cc1 (centres undefined) -33.6%, COc1ccc(C2c3c(oc4ccccc4c3=O)C(=O)N2Cc2ccc3c(c2)OCO3)cc1 (centres undefined) -3.78%, COc1ccc(NC(=O)C2CCN(c3ccc(Sc4ccc(C)cc4)nn3)CC2)c(OC)c1 -17.4%, COc1ccc(C/C(C)=N/NC(=O)c2cc(C)oc2C)cc1 -18.9%, CCn1cc(C(=O)NCCc2ccccc2)c(=O)c2cc(S(=O)(=O)N3CCCCCC3)ccc21 -20.7%, Cc1ccc(NC(=O)C(=O)NCC(c2cccnc2)N2CCOCC2)cc1 (centres undefined) -0.987%, Cc1cc(NC(=O)CCC(=O)N(CC(=O)NCC2CCCO2)c2ccccc2C)no1 (centres undefined) 2.52%, CN(C)c1ccc(C(CC(=O)O)C(=O)O)cc1 (centres undefined) -19.5%, COC(=O)C1(C)NC(c2ccc(F)cc2)C2C(=O)N(c3ccccc3)C(=O)C21 (centres undefined) 1.31%, CCOc1ccc(NC(=O)C(=O)NCCc2csc3nc(-c4ccccc4F)nn23)cc1 -16%, Cc1ccccc1CNC(=O)c1cccc(NC(=O)c2nsc3ccccc23)c1 -2.6%, CSCCC(NC(=O)c1cc([N+](=O)[O-])cc([N+](=O)[O-])c1)c1nc2ccccc2[nH]1 (centres undefined) -28.3%, Cc1ccccc1Cn1nc(C)c(NC(=O)c2cc(-c3ccc(F)cc3)on2)c1C -2.73%, COc1ccc(C(=O)NNC(=O)c2cc(C)[nH]n2)cc1 -4.35%, CCC(=O)Nc1nc(C)c(C(=O)Nc2cccc(Cl)c2)s1 -14.8%, COC(=O)c1ccccc1NC(=O)c1ccc(C#N)cc1 -6.85%, Cc1cc2c(s1)c1cnn(Cc3c(F)cccc3Cl)c(=O)c1n2C -4.79%, COc1ccccc1N1CCN(/N=C/c2ccc(O)cc2O)CC1 -20.3%, O=C(CSc1ncn[nH]1)Nc1ccnc2ccccc12 -14.5%, CCc1cccc(NC(=O)c2cnc(N3CCOCC3)c3ccccc23)c1 0%, CCC(=O)N1CCc2cc(S(=O)(=O)NC(C(=O)Nc3ccc(C(C)=O)cc3)C(C)C)ccc21 (centres undefined) -12.7%, O=C(O)CCC(=O)NCc1ccc(C(=O)O)cc1 -1.53% [at 57.1 µM], O=S(=O)(c1ccc2nc(N3CCN(c4cccc(Cl)c4)CC3)ccc2c1)N1CCCCC1 9.42%, CC(=O)N=c1ncn(CC(COC(C)=O)OC(C)=O)c2nc[nH]c12 (centres undefined) -9.65%, COc1ccccc1C(=O)Nc1ccc(Nc2ccccc2)cc1 3.79%, Brc1ccc2c(c1)NC(c1cccnc1)=NC(c1ccccc1)=N2 -22.3%, COc1ccc(-c2nn3c(=O)cc(CN4CCN(C(=O)c5ccc(OC)c(OC)c5)CC4)nc3s2)cc1 -11.7%, COc1ccc(CN2CCC(=O)c3ccccc3S2(=O)=O)cc1 -16.6%, CN(Cc1ccccc1)C(=O)c1cn(C)c2ccc(S(=O)(=O)N(C)C3CCCCC3)cc2c1=O 1.67%, COc1ccc(CNc2nnnn2C)cc1 -6.16%, COc1ccccc1CNC(=O)c1ccccc1NC(=O)c1nsc2ccccc12 -7.14%, Cn1c(=O)cc(OCC(=O)N2CCN(c3ccccc3)CC2)c2ccccc21 -10.8%, COc1cc(C2c3c(oc4ccccc4c3=O)C(=O)N2c2nc(C)c(C)s2)ccc1O (centres undefined) -16.2%, CC(NC(=O)c1cc(Sc2ccc(F)cc2F)nc2ccccc12)c1ccccc1 (centres undefined) -26%, COc1ccc(N(CC(=O)NCC2CCCO2)C(=O)CCC(=O)Nc2nccs2)c(OC)c1 (centres undefined) -22.1%, CCOC(=O)c1ccc(NC(=O)C2CC(=O)NC(=Nc3ccc(C)c(C)c3)S2)cc1 (centres undefined) -19.7%, O=C(Cc1ccc(Cl)cc1)c1ccccc1 6.9%, Cc1ccc(NC(=O)Cn2cnc3nc4c(cc3c2=O)CCCC4)cc1Cl 4.15%, CCOC(=O)c1ccc2[nH]c(C)c(CN3CCN(C)CC3)c(=O)c2c1 -18.3%, CC1=C(C(=O)OCc2ccc(C)cc2)C(c2c(Cl)cccc2Cl)CC(=O)N1 (centres undefined) 2.4%, CCCCN(C)CCCNC(=O)CN1N=C(c2ccc(OC)cc2)CCC1=O -2.24%, Cc1ccc2[nH]cc(CCNC(=O)C3CCCCC3)c2c1 -6.31%, Cc1ccc(-c2cn3c(n2)sc2cc(C(=O)NCc4cccs4)ccc23)c(C)c1 68.4%, COc1ccc(-c2nc3sc(CCNC(=O)C(C)(C)C)c(C)n3n2)cc1 -14%, O=C(c1ccco1)n1nc(-c2ccc(Cl)cc2)nc1NCc1ccccc1 3.78%, O=C(COc1ccc(Cl)cc1Cl)N/N=C/c1ccccn1 6.74%, COc1ccc(-c2nc3scc(CCNS(=O)(=O)c4cc(F)ccc4OC)n3n2)cc1OC -19.2%, Cc1c(NS(=O)(=O)c2ccc(Cl)cc2)c(=O)n(-c2ccccc2)n1C 9%

Potency, active:
Cn1nnc(NC(=S)NC(=O)c2ccccc2)n1 5.01 µM, Cc1ccc(N2C(=O)CC(Sc3ncn[nH]3)C2=O)cc1 (centres undefined) 28.2 µM, CCOC(=O)Cc1csc(NC(=O)CSc2nc(C)cc(=O)[nH]2)n1 20 µM, O=C(OC12CC3CC(CC(C3)C1)C2)c1ccc(NCc2cc(O)ccc2O)cc1 56.2 µM, C=CCOc1c(CNn2cn[nH]c2=S)cccc1OC 3.55 µM, Nc1ccc(Nc2ccccc2)cc1 39.8 µM, COc1ccc(CN2CCCC(C(=O)N3CCCCC3)C2)cc1 (centres undefined) 79.4 µM, Fc1ccc(-c2ccc(CNCc3ccccn3)o2)cc1Cl 63.1 µM, CSc1n[nH]c(=S)n1N 17.8 µM, COc1ccc(OCc2n[nH]c(=S)n2N)cc1 3.98 µM, O=C(CNCc1ccco1)Nc1cc(S(=O)(=O)N2CCOCC2)ccc1N1CCCC1 79.4 µM, O=C(Cn1nc(CNc2ccc(Cl)cc2)[n+]2c1CCCCC2)c1ccc(Cl)cc1 44.7 µM, COc1cc(/C=C2\Oc3ccc(C#Cc4ccc(O)cc4)cc3C2=O)cc(OC)c1 89.1 µM, Cc1ccccc1-c1n[nH]c(=S)n1C 7.08 µM, Cc1ccc(/C=N\n2c(-c3ccccc3)n[nH]c2=S)s1 50.1 µM, S=c1[nH]nc(COc2ccccc2)n1-c1ccccc1 12.6 µM, COCCCNCC(=O)Nc1sc(C)c(C)c1C(=O)OC 28.2 µM, CCOc1cccc(/C=N/NC(=S)NCCN2CCOCC2)c1O 56.2 µM
